According to paper PMC4336329 (PLoS ONE, 2015):
In all, about 310,000 compounds went through this assay and about 14,000 (4.5%) showed an effect of 50% or more. The effect is printed as a negative number. What follows is part of a selection rich in strong results, with near analogues and random picks from the rest.

target: human ether-à-go-go-related gene (hERG) potassium channel (human, UniProt Q12809); assay: primary screen, population patch clamp on CHO cells stably expressing hERG; higher = less effect of the substance
Sequence (Q12809 whole entry, looked up): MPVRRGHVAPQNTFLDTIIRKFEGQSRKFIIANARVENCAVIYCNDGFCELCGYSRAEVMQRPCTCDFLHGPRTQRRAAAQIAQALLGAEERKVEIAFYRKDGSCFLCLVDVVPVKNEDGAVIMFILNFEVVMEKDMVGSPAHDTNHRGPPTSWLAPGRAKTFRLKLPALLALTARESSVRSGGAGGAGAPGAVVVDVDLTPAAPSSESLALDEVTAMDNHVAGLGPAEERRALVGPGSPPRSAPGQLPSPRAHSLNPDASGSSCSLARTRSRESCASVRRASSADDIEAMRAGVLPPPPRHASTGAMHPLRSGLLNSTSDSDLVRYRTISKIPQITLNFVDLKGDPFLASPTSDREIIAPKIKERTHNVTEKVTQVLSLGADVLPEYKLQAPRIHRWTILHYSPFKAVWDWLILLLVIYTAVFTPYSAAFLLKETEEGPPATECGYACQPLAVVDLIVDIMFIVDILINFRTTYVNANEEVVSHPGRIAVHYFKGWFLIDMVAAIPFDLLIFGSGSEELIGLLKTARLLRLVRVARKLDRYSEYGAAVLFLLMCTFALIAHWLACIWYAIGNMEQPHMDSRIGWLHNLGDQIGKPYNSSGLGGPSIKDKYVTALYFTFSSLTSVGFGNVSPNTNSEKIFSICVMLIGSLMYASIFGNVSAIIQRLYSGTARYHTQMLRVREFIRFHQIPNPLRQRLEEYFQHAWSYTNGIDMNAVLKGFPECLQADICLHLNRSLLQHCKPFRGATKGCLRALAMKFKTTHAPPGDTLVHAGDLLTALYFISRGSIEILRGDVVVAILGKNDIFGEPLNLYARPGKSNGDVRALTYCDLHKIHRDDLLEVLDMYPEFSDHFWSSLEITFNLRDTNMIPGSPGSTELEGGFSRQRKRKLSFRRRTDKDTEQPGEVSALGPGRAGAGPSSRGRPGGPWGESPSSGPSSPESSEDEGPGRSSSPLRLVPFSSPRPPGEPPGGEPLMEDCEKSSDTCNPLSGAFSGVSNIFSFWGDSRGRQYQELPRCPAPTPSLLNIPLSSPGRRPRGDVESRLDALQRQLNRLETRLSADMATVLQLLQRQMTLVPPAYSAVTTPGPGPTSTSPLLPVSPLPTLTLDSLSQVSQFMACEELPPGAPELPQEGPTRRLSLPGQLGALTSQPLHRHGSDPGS
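Also: peak tail current of the secondary pulse compared with the same well before compound.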

Compound	hERG current change (%, negative = inhibition) at 10uM [%]
CCN(CC)CCn1c(NCc2nc3ccccc3n2Cc2ccccc2)nc2ccccc21	-2.44
C=CCn1c(SCC(=O)NC(=O)c2cccc([N+](=O)[O-])c2)nnc1-c1ccccc1F	-15.5
CCCn1c(=N)n(CC(O)COc2ccc(C)cc2)c2ccccc21.Cl (stereo not drawn)	-89
CC1(C)CC(=O)C=C(Nc2ccccc2O)C1	15.7
CCOc1ccc(CCNC(=O)CSCC(=O)Nc2cccc(C)c2)cc1OCC	-8.35
O=C(C[n+]1ccc(C(=O)NCc2ccccc2)cc1)c1ccc2c(c1)OCCO2.[Br-]	12.9
COC(=O)c1ccccc1S(=O)(=O)N1CCC(C(=O)OC(C)C(=O)Nc2ccc(NC(C)=O)cc2)CC1 (stereo not drawn)	-14.6
CCOC(=O)c1cc(-c2ccc3c(c2)OCCO3)n[nH]1	20.3
COc1ccc(CN(CC2CCCO2)C(=O)CN2C(=O)COc3ccccc32)cc1OC (stereo not drawn)	-15.8
O=C(CCC(=O)Nc1ccccc1)N/N=C/c1ccc2c(c1)OCO2	28.7
COc1cc(C(=O)NNC(=O)CSc2nnc3ccccn23)cc(OC)c1OC	15.4
Fc1cccc(NC(=S)NCCCN2CCOCC2)c1	-0.1
O=C(OCC(=O)N1CCc2ccccc21)C1CCCN1S(=O)(=O)c1ccc(Cl)cc1 (stereo not drawn)	-17.8
CCn1c(/C=C/Nc2ccccc2)[n+](CC)c2ccc(Cl)cc21.[I-]	-78.6
COc1ccccc1C(CC(=O)Nc1nccs1)c1ccco1 (stereo not drawn)	2.68
CC(=O)N1CCc2cc(S(=O)(=O)NC(Cc3ccccc3)C(=O)Nc3cc(C)ccn3)ccc21 (stereo not drawn)	1.38
CCn1c(SCc2nc3sc(C(=O)O)c(C)c3c(=O)[nH]2)nc2ccccc21	3.32
CCOc1cc(C)c(C(C)C)cc1S(=O)(=O)n1cnc(C)c1	-18.7
C/C(=N/NC(=O)CCC(=O)Nc1ccc(Br)cc1)c1ccc(Br)cc1	12.7
CCOc1ccc(NC(=NCc2ccc3c(c2)OCO3)SC2CC(=O)N(c3ccc(OCC)cc3)C2=O)cc1 (stereo not drawn)	-1.29
N#CC(C#N)=Cc1cc2ccccc2nc1N1CCCCC1	2.22
O=C(N/N=C/c1ccncc1)C1CC1(c1ccccc1)c1ccccc1 (stereo not drawn)	-24.9
c1coc(CNc2nc(-c3cccs3)cs2)c1	-9.83

Compound	hERG current change (%, negative = inhibition) at 10uM [%]
CC(C)C(=O)NCCc1nc2ccccc2n1CCCOc1ccc(Cl)cc1	-41.7
N#Cc1ccsc1NC(=O)CN1CCN(Cc2ccccc2)CC1	-66.4
Cc1ccc(C(=O)N/C(=C\c2cn(S(=O)(=O)N(C)C)c3ccccc23)C(=O)NCCCn2ccnc2)cc1	-28.6
CNC1=CC(=O)CC(c2ccccc2)C1 (stereo not drawn)	-1.58
COC(=O)C1=C(C)NC(C)=C(C(=O)OCCN(C)Cc2ccccc2)C1c1cccc([N+](=O)[O-])c1.Cl (stereo not drawn)	0.0465
CC(O/N=C/c1ccccc1OC(F)F)C(=O)Nc1cccc(S(=O)(=O)N2CCOCC2)c1 (stereo not drawn)	-33.9
CCCCOc1ccc(CSC2=NCCN2)cc1[N+](=O)[O-].Cl	-68.7
Cc1ccc(C2=NCCn3c2c2ccc(C(F)(F)F)cc2[n+]3[O-])cc1	-26.2
COc1cccc2sc(N(CCCN(C)C)C(=O)CCS(=O)(=O)c3ccccc3)nc12	-62.7
CN1CCN(CCCNC(=O)c2ccc3c(=O)n(CCc4ccccc4)c(=O)[nH]c3c2)CC1	15.3
CCc1ccc(OCC(=O)NC(=S)Nc2ccc(C)cc2C)c(Br)c1	7.39
Cc1[nH]c(C)c(S(=O)(=O)N2CCN(c3cccc(Cl)c3)CC2)c1C(=O)N1CCCC1	-6.94
COc1cc(OC)c(NC(=O)c2cncn2-c2ccc(F)cc2)cc1Cl	-19.7
Clc1ccccc1OCCCCN1CCCC1	-29.6
C[N+]1(CC(=O)Nc2ccc(F)cc2)CCN(C(=O)c2ccco2)CC1.[Cl-]	13.2
Cn1c(=O)c(C(=O)COC(=O)c2cc(C3CC3)nc3ccccc23)c(N)n(Cc2ccccc2)c1=O	13.8
Cc1ccccc1C1N(c2nccs2)C(=O)C2CCCN21 (stereo not drawn)	-62.5
Cn1ncc2c(N3CCCCC3)nc(NCCCO)nc21	11.9
O=C(CCN1C(=O)/C(=C/c2ccc(F)cc2)SC1=S)NC1C=CS(=O)(=O)C1 (stereo not drawn)	-15.2
CN(C[C@H](Cc1ccccc1)N(C[C@H](Cc1ccccc1)N(CC1(c2ccccc2)CC1)N=O)N=O)N=O.[Na+]	12.8
Cc1ccc(Oc2ccccc2/C=C2\SC(=O)N(C)C2=O)cc1	4.1
COc1ccc(-n2c(Cc3ccccc3)nc3ccccc3c2=O)cc1	-92.8
COc1ccc(CCC(=O)NNC(=O)Nc2ccc(C(C)C)cc2)cc1	23.8

Compound	hERG current change (%, negative = inhibition) at 10uM [%]
Cc1cccc(C)c1NC(=O)CSc1ccc([N+](=O)[O-])cn1	-12.3
O=C(CN1CCOCC1)Nc1ccccc1Sc1ccc(Cl)cc1	-44.1
CN1CCCN(Cc2nc(-c3cccc(C(F)(F)F)c3)no2)CC1	-60.2
Cl.NCC(O)(c1ccc(Cl)cc1)c1ccc(Cl)cc1	-5.47
CC(CN1CCC(n2nccc2NC(=O)CCCc2ccccc2)CC1)c1ccccc1 (stereo not drawn)	-51.9
CCCCCn1c(CN2CCCCC2C)nc2c1c(=O)n(C)c(=O)n2C (stereo not drawn)	-44.7
Cc1ccc(NC(=O)[C@@H](C)NC(=O)[C@@H]2Cc3ccccc3CN2)cc1	-14.9
CCOC(=O)c1c(C)[nH]c(C)c1S(=O)(=O)NCCc1sccc1C	-0.705
COCCNC(=O)c1c(N)n(-c2cccc(C)c2)c2nc3ccccc3nc12	-24.7
CC(C)c1ccc(NC(=O)[C@@H](C)NC(=O)[C@@H]2Cc3ccccc3CN2)cc1	-29.2
Cc1ccc(-c2csc3ncn(CC(=O)N4CCOCC4)c(=O)c23)cc1C	-5.43
COc1ccc(/C=C2\SC(=S)N(CCC(=O)NCCCn3ccnc3)C2=O)cc1	-28.5
CCOc1ccc(C(CC(=O)O)NC(=O)C23CC4CC(CC(C4)C2)C3)cc1OC (stereo not drawn)	30.2
Cc1ccc(N2CCCn3c2cc(C)c(C#N)c3=O)cc1C	-21.4
C/C(CC(=O)Nc1ccc(Cl)cc1Cl)=N\NC(=O)C(=O)NCCO	6.64
Cc1cccc(N2C(=O)C(CC(=O)Nc3cccc(F)c3)N(CCc3ccncc3)C2=O)c1 (stereo not drawn)	-43.6
COC(=O)[C@H](CCSC)NC(=O)NC1CCN(Cc2ccccc2)CC1	-12.9
O=C(Nc1ccc(F)cc1F)c1cc2ncc(CCCl)cn2n1	-12.3
Cc1cccc(CCN=c2c([N+](=O)[O-])nn(-c3ccccc3)n2O)c1	-15.5
CC1CCN(CC(=O)Nc2ccccc2Sc2ccccc2)CC1	-5.71
CCOC(=O)c1ccc(NC(=S)NCCCN2CCCCC2)cc1	-42
O=C(CN1CCCCC1)Nc1cccc(-n2cnnn2)c1	0.45
O=C(CN1CCCC1)N1CCCc2c1c(=O)oc1ccc(OCc3ccccc3)cc21	-65.6

Compound	hERG current change (%, negative = inhibition) at 10uM [%]
COc1ccc(OC)c(CNc2ccc([N+](=O)[O-])cc2C)c1	3.55
CN(CC(=O)Nc1cccc2ccccc12)C(=O)/C=C/c1cccs1	-10.7
COc1ccc(NCc2ccsc2)cc1	2.52
COc1cccc(/C=N/NC(=O)c2cc(-c3cccn3C)n[nH]2)c1	-61.1
CC12CCC(=O)N1C(C(=O)N1CCN(S(=O)(=O)c3ccc(F)c(F)c3)CC1)CS2 (stereo not drawn)	-53.7
CC(=O)c1ccc(NC(=S)NNC(=O)c2ccccc2[N+](=O)[O-])cc1	20
Cc1cc(Cn2nc(C(=O)NCc3cccc(C(F)(F)F)c3)cc2-c2ccccc2)on1	-57
Cn1c(-c2ccc(F)cc2)cnc1NCc1cccc([N+](=O)[O-])c1	-70.9
C=CCSc1nc(N(CC)CC)c2sccc2n1	-12.4
C[C@H](NC(=O)C1CCN(S(=O)(=O)c2ccccc2)CC1)C(=O)NCc1cccc(C(F)(F)F)c1	-2.33
O=C(Cc1ccccc1)Nc1cccc(N2C(=O)C=CC2=O)c1	-4.45
CC(=O)Nc1cc(C(=O)NCc2ccco2)ccc1Sc1ccc(Cl)cc1	-35.6
COc1ccc(OCC(=O)N2CCN(C(=O)COc3ccccc3)CC2)cc1	-47.5
CSCCC(NS(=O)(=O)/C=C/c1ccccc1)C(=O)NCCc1ccc(S(N)(=O)=O)cc1 (stereo not drawn)	7.59
c1cnc2ccc(C(c3nnnn3C3CCCC3)N3CCSCC3)cc2c1 (stereo not drawn)	-3.72
CSc1sc(C(=O)N2CCCCC2)c(-c2cccs2)c1C#N	-27.7
COCC(=O)Nc1c(C(=O)N2CCCC2)oc2ccccc12	1.46
OC(c1cc(-c2ccc(Cl)cc2)nc2ccccc12)C1CCCCN1 (stereo not drawn)	-52.6
CCn1cc(-c2nnnn2-c2ccc(Cl)cc2)c(=O)c2ccccc21	-58.8
COC(=O)c1ccc(C(=O)OC)c(NC(=O)CN(C)Cc2ccc(Cl)c(Cl)c2)c1	5.46
O=Cc1cn(CCC(=O)O)nc1-c1cccc2ccccc12	13.5
